Measurements as given in the supplement of paper PMC11732987, “Enantioselective OTUD7B fragment discovery through chemoproteomics screening and high-throughput optimisation” (Communications Chemistry, 2025).
Values without a mark were called inactive.

Legend:
Test in all cases: log2 ratio of Biotin-Ahx-Ub-VS probe labelling (fragment/DMSO); higher = less target engagement (more negative = stronger competition), active = hit call of the paper (q ≤ 0.05, log2 ratio ≤ -1)
Conditions in all cases: compound concentration: 200 uM; treatment time: 3 h
[1] = molecular target: T1, USP19 (UniProt O94966)
T1 sequence (whole entry): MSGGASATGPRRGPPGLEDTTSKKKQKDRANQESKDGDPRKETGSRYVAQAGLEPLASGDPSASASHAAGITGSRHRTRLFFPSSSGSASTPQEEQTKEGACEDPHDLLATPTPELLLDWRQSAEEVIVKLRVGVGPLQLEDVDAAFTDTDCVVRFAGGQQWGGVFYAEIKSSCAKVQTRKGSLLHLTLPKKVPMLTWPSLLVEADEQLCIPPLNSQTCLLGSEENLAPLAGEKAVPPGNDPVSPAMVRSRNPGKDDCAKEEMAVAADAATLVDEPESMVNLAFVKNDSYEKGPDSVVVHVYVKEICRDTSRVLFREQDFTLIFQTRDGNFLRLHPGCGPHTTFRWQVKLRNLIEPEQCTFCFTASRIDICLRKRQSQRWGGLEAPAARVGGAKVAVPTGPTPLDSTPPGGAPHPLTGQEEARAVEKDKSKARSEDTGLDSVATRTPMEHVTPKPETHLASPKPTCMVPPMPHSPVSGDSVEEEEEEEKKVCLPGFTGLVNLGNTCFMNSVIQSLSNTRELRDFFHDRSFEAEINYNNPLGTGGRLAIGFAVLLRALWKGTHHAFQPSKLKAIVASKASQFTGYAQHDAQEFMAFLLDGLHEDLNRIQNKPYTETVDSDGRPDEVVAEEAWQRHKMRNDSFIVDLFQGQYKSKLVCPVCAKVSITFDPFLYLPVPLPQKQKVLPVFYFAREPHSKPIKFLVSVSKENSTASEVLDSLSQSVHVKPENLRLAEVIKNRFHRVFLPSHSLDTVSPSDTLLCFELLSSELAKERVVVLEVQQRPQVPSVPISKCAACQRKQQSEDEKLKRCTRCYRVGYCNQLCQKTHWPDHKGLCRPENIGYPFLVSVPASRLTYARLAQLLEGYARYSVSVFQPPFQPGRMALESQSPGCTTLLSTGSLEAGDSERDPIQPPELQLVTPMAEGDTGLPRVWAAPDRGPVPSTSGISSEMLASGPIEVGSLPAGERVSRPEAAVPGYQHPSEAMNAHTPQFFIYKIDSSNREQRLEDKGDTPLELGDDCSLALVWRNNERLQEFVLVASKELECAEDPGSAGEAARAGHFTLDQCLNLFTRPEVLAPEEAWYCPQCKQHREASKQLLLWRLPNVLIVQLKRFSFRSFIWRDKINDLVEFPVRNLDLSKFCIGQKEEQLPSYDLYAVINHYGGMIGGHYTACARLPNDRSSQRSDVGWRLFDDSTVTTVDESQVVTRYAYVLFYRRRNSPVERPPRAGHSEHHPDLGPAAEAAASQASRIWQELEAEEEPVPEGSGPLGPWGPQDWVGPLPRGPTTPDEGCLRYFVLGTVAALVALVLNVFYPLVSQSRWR
How it was run: (§1)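 Labelling with Biotin-Ahx-Ub-VS (0.5 µM final, 1 h) followed a 3 h triplicate treatment of HEK293T lysate (495 µg per sample, Tris/CHAPS/IGEPAL buffer with protease inhibitors) with fragment at 200 µM or vehicle. Labelled DUBs were NeutrAvidin-enriched, digested with LysC and trypsin, and run by diaPASEF LC-MS/MS. The values, average log2 fragment/vehicle ratios by unpaired t-test, come from global-median-normalised Spectronaut label-free quantities. Proteins with ≥2 unique peptides were used.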

[2] = molecular target: T2, USP22 (UniProt Q9UPT9)
T2 sequence (whole entry): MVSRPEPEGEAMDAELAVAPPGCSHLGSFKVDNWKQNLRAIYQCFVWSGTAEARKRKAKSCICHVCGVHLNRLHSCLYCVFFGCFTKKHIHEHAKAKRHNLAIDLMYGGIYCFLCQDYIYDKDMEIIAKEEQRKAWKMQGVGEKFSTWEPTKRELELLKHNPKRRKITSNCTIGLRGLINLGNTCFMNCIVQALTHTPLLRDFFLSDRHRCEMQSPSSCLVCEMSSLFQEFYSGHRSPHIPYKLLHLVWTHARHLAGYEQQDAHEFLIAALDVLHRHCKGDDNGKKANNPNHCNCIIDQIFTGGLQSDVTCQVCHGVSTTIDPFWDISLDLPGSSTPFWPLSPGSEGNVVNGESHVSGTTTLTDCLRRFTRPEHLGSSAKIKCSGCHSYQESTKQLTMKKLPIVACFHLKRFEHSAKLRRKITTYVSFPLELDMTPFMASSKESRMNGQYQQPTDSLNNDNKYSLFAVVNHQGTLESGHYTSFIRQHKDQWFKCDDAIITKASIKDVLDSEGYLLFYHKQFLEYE
How it was run: as §1

[3] = molecular target: USP24 (UniProt Q9UPU5)
How it was run: as §1

[4] = molecular target: T3, USP25 (UniProt Q9UHP3)
T3 sequence (whole entry): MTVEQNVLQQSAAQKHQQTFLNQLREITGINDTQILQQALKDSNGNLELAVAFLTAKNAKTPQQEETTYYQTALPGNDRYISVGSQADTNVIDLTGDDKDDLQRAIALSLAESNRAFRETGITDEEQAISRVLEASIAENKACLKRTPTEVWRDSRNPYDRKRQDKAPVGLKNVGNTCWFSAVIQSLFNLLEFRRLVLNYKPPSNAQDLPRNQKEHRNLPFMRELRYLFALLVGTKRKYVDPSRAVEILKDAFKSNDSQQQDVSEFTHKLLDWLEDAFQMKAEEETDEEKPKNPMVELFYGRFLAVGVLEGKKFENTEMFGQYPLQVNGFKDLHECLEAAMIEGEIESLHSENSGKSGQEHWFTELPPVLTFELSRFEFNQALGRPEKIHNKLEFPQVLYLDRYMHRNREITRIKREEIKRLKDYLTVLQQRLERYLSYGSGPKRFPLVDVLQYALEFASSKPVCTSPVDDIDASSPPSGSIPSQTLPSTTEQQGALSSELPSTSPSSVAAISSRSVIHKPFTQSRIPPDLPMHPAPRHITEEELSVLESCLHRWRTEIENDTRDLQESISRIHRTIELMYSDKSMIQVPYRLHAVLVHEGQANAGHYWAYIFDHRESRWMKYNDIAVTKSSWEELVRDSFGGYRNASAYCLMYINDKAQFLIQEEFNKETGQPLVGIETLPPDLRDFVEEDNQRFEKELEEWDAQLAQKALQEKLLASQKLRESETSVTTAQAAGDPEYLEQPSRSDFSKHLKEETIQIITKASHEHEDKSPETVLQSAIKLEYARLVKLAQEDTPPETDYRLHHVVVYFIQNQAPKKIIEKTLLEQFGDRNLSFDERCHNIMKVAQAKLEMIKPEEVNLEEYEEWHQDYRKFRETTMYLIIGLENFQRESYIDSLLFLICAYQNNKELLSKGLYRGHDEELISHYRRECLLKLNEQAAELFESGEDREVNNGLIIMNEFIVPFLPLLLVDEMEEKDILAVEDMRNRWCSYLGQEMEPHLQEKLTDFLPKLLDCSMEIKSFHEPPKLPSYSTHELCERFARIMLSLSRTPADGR
How it was run: as §1

[5] = molecular target: T4, USP28 (UniProt Q96RU2)
T4 sequence (whole entry): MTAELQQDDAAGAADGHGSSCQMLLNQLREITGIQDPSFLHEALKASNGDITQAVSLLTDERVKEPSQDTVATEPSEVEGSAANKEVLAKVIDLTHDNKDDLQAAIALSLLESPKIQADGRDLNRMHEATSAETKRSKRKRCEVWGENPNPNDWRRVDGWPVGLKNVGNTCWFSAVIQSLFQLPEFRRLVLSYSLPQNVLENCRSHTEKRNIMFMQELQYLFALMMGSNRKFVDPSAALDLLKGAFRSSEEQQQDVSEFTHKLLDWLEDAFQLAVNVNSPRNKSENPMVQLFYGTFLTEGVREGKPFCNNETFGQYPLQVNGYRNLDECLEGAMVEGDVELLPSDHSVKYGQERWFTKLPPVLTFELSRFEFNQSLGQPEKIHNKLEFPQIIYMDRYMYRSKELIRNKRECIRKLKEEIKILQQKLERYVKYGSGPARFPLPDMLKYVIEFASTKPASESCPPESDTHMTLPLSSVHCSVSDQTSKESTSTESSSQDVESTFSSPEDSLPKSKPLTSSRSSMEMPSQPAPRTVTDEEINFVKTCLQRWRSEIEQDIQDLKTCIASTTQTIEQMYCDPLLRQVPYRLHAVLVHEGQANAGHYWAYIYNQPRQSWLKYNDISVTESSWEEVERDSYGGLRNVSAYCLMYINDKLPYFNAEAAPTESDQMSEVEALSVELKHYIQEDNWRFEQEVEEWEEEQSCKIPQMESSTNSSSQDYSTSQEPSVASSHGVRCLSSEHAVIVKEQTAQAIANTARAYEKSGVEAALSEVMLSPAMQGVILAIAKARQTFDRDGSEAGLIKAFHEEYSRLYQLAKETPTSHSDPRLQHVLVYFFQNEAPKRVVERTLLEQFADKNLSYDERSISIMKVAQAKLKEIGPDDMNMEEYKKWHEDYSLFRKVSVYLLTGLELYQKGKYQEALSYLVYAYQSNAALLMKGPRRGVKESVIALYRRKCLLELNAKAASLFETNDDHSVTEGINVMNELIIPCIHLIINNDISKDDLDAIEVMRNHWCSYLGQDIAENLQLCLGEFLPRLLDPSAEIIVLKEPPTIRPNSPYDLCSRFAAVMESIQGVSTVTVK
How it was run: as §1

Chain of USP24 (Q9UPU5 whole entry): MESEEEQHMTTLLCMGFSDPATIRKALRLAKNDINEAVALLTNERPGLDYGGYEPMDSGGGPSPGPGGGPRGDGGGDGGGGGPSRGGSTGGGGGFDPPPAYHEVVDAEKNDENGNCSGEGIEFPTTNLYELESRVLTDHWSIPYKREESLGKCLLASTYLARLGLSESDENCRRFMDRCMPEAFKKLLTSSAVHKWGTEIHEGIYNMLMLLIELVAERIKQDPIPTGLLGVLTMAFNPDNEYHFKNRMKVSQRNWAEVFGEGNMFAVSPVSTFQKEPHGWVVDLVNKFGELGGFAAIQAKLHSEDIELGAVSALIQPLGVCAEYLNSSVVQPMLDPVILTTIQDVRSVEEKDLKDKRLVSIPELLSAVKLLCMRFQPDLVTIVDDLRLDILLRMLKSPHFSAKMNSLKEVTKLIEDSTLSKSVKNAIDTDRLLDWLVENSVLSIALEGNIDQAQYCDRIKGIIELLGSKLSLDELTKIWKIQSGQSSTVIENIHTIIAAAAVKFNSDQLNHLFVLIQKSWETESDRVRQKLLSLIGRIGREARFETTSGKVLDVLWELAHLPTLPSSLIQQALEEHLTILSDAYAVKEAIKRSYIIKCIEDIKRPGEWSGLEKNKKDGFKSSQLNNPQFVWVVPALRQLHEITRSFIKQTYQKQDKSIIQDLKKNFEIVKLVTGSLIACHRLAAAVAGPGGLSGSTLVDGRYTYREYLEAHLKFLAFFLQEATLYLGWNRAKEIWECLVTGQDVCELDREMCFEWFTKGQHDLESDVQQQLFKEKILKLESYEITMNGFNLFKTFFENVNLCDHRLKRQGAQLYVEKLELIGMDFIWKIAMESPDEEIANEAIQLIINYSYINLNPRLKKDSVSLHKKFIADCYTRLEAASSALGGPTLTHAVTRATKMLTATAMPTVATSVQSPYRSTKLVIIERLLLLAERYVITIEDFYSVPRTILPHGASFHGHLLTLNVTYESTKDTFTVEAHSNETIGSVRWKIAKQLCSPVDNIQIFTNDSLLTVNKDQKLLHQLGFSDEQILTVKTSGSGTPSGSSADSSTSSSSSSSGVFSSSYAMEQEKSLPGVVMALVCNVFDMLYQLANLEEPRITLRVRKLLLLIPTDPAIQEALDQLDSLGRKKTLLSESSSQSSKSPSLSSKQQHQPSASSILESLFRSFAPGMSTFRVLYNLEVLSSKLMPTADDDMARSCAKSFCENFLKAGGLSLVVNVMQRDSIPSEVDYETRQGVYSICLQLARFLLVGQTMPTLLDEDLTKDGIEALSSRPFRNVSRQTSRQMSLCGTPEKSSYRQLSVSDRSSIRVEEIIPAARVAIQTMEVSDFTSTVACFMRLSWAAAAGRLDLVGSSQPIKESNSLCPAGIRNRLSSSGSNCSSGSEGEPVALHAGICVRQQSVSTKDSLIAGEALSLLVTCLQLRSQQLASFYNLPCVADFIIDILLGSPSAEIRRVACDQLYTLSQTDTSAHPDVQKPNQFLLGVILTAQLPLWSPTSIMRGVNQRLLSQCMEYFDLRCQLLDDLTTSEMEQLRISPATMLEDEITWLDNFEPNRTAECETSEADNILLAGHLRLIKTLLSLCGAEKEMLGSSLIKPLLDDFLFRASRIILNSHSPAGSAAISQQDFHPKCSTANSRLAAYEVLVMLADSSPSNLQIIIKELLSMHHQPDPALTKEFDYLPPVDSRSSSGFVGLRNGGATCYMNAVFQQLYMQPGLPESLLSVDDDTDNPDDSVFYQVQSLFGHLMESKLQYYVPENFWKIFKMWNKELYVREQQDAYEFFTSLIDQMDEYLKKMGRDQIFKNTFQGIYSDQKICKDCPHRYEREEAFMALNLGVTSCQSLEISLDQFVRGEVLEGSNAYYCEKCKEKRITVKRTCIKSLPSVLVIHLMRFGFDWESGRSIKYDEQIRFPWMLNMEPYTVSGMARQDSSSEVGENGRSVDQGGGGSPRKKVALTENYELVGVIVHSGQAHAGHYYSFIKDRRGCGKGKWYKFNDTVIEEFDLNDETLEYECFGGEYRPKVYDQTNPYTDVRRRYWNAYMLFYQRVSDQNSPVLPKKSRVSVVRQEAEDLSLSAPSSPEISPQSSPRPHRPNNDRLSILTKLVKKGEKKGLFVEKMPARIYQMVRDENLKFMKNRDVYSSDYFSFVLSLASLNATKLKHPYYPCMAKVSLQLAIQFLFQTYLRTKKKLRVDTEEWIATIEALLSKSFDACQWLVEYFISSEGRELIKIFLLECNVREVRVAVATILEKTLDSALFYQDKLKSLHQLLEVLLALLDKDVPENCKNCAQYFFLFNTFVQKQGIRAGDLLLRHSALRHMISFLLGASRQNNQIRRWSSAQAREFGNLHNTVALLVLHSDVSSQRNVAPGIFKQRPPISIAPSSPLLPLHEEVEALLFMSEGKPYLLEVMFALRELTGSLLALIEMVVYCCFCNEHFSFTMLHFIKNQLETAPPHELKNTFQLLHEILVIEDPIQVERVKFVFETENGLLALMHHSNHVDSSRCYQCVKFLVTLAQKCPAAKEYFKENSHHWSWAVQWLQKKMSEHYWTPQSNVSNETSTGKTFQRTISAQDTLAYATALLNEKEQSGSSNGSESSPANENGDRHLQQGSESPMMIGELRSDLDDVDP

CCC1c2ccsc2CCN1C(=O)CCl (stereo not given)
log2 ratio of Biotin-Ahx-Ub-VS probe labelling [1]: -0.544 | log2 ratio of Biotin-Ahx-Ub-VS probe labelling [2]: 0.0245 | log2 ratio of Biotin-Ahx-Ub-VS probe labelling [3]: -1.31 (active) | log2 ratio of Biotin-Ahx-Ub-VS probe labelling [4]: -0.177 | log2 ratio of Biotin-Ahx-Ub-VS probe labelling [5]: -0.461
